Only some compounds are listed: those with a hit (about 21% of all), similar ones and a draw of the others.
Pf growth 96h: Primary qHTS for delayed death inhibitors of the malarial parasite plastid, 96 hour incubation | P. falciparum luciferase reporter growth, 96 h | Potency, µM (doses to about 28.7 µM), for inactives: top-dose activity change, negative = inhibition, actives largely listed as inhibitors | hit rate 6.9% among 320,000 | AID 504834, 2011; further: potency means the concentration at half of the fitted maximal effect; on the % scale 0 is the no-effect control and ±100 the full control effect
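Parasite growth measured via integrated firefly luciferase reporter in P. falciparum. Infected erythrocytes at 2% hematocrit, 0.05% parasitemia final were treated 96 hours at 37 C under 5% CO2, and luminescence was read.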
NS1 inh: qHTS Assay for Inhibitors of Influenza NS1 Protein Function; Potency, µM (titrated, usually from 46.1 µM), for inactives: at the highest dose activity, positive = more growth; hit rate 0.4% among 270,000; AID 2326, 2010; calls by dose curve; further: potency means the concentration at half of the fitted maximal effect; actives are rising curves; nearly all actives have a fitted effect of over 50% in size
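Read-out: OD600 growth recovery of NS1-expressing budding yeast. Cells grown overnight at 30C in -URA glucose medium, washed, resuspended and diluted 1:100 in 2% galactose assay medium, pH 6.0. Same strain lacking NS1 served as positive control.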
Sm TGR block: qHTS Assay for the Inhibitors of Schistosoma Mansoni Peroxiredoxins | Schistosoma mansoni thioredoxin glutathione reductase (TGR), Q962Y6 | purified TGR, DTNB reduction, TNB absorbance 405 nm | Potency, µM (highest dose often 114 µM), for the others: at the highest dose activity change, negative = inhibition, usual class: inhibitors | hit rate 3% among 360,000; further: potency means the concentration at half of the fitted maximal effect; on the % scale 0 is the no-effect control and ±100 the full control effect; nearly all actives have a fitted effect of over 60% in size
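Kinetic colorimetric format: TGR-catalysed, NADPH-driven DTNB reduction monitored via TNB absorbance. Enzyme dispensed at 20 nM; compound exposure 15 min at room temperature before reaction start.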
Shiga toxin inh: A qHTS for Small Molecule Inhibitors of Shiga Toxin | Vero cells, Shiga toxin protein synthesis inhibition reporter | inhibition, % at 38.7 µM | hit rate 9.2% among 290,000; in the data active means inhibition mostly above about 28%, no sharp cut-off; inactive means mostly below about 43%; further: 0% is about no effect
Pf growth 48h: Primary qHTS for delayed death inhibitors of the malarial parasite plastid, 48 hour incubation; Potency, µM (titrated, usually from 28.7 µM), inactives show at the highest dose activity change, negative = inhibition, hits mostly inhibitors; P. falciparum luciferase growth in erythrocytes, 48 h; AID 504832, 2011; hit rate 5.9% among 310,000; further: potency means the concentration at half of the fitted maximal effect; on the % scale 0 is the no-effect control and ±100 the full control effect
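First compound was added to culture medium, then infected red cells at 0.1% parasitemia and 2% hematocrit (final). After incubation at 37 C under 5% CO2, luciferase detection reagent was dispensed and light output recorded.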
CHX counter: Cycloheximide Counterscreen for Small Molecule Inhibitors of Shiga Toxin; cell reporter, cycloheximide protein synthesis inhibition counterscreen; max response, %; hit rate 12% among 300,000; AID 2314, 2010; in the data active means max response mostly above about 13%, no sharp cut-off; inactive means mostly below about 14%; further: read at 38.3 µM for the half of the compounds with a filed dose; 0% is about no effect
* marks the source's active call; other numbers are inactive results; ? = inconclusive; . = not tested or not shown. Unless noted, the call rests on the fitted dose curve; in most records, active means well fitted curve in the direction sought with a large enough effect; inconclusive means small, poorly fitted or top-dose-only effect, or another doubt; inactive means no such curve, though single readings can be large; an effect the other way counts as inactive or inconclusive.

SMILES | Pf growth 96h | NS1 inh | Sm TGR block | Shiga toxin inh | Pf growth 48h | CHX counter
COc1cc(/C=C(\C#N)c2nc3ccc(C)cc3[nH]2)cc([N+](=O)[O-])c1O | ? | 1% | . | 56* | ? | 30*
Cc1cccc(NC(=O)c2ccc3c(c2)OCCO3)n1 | 361% | -6% | -32% | 50* | 251% | 45*
CCOCCCNC(=O)Cc1ccc(-n2c(CC)nc3cccnc32)cc1 | ? | 7% | 9% | -9 | -27% | 6
COc1ccc(-c2cc(C(=O)Nc3cc(Br)ccc3O)no2)cc1 | -1% | 4% | 3% | 41 | 10µM* | 23*
CCCCN(CC)CCNC(=O)CCn1cnc2onc(-c3ccc(F)cc3)c2c1=O | . | . | 3% | . | . | .
CC1(C)Cc2c(c(N3CCOCC3)nc3sc4c(NCc5ccccc5)nnnc4c23)CS1 | 1µM* | 16% | -16% | -17 | . | -4
O=C(COc1ccccc1)Nc1cc(Cl)ccc1Cl | 44% | 6% | 13% | 37* | 54% | 18*
CCOc1ccc(C2C(C#N)=C(C)NC3=C2C(=O)c2ccccc23)cc1 (stereo unspecified) | 9.3µM* | 11% | -11% | -9 | . | -3
CCc1nc(N=C(N)N)nc2ccccc12 | 7% | . | 5% | -1 | 3.3µM* | -1
Cc1ccc(NC(=O)CCc2ccc(C)o2)c(Br)c1 | ? | -6% | -7% | 31* | 50% | 29*
CCCSc1nnc(NC(=O)CSc2sc3c(O)cc(=O)[nH]c3c2C#N)s1 | 16% | 17% | 40µM* | -6 | 18% | -2
CC1CC(C)CN(CC(=O)NNC(=O)COc2ccc(Cl)cc2)C1 (stereo unspecified) | -8% | . | -15% | . | -21% | .
CCCCN(C(=O)/C=C/c1ccco1)c1c(N)n(Cc2ccccc2)c(=O)[nH]c1=O | 11% | . | ? | -3 | -6% | -3
O=C(CCc1ccccc1Cl)Nc1cc2c(cc1C(=O)O)OCCCO2 | 8% | . | -24% | . | 26% | .
COc1ccc(C(=O)Cc2cc(OC)c(OC)cc2C(=O)c2ccccc2F)cc1OC | ? | -1% | . | 3 | ? | -1
OCCN(CC(O)Cn1ccc2ccccc21)CC(O)Cn1ccc2ccccc21 (stereo unspecified) | 11% | 6% | ? | -17 | ? | 0
CCCc1cc(C(=O)Nc2c(C)nn(Cc3c(Cl)cccc3Cl)c2C)no1 | . | . | 9% | . | . | .
COc1cccc(N(Cc2nnc3n2CCCCC3)C(=O)Nc2cccc(Cl)c2)c1 | . | . | 3% | . | . | .
Cc1cc(I)ccc1Nc1c(C(=O)NOCC2CC2)cc(F)c(F)c1F | . | . | . | 58* | . | 17*
O=C(Nc1cccnc1)c1cc(-c2cccnc2)nc2ccc(Br)cc12 | 1.2µM* | -4% | -25% | 31 | 1.2µM* | -3
CCCOc1cccc(OCC(=O)Nc2nc3ccccc3[nH]2)c1 | -2% | -6% | 9% | 55 | 20% | 17
COC(=O)c1ccc2nc(NC(=O)C3CC3)sc2c1 | 52% | -12% | 5% | 155* | 90% | 49*
O=c1[nH]c(C2CCN(S(=O)(=O)c3ccccc3)CC2)nc2c1nnn2Cc1ccccc1 | 72% | 6% | -8% | 20 | ? | -2
c1ccc(-c2onc(-c3ccco3)c2-c2ccc3[nH]ccc3c2)cc1 | ? | 22% | 45µM* | 42* | -5% | 34*
COc1ccc(NC(=O)NCCn2nnc3cc(S(=O)(=O)N(C)C)ccc32)cc1 | . | . | 5% | . | . | .
SMILES | Pf growth 96h | NS1 inh | Sm TGR block | Shiga toxin inh | Pf growth 48h | CHX counter
CNC(=S)N(Cc1ccc(OC)cc1)C1CC(=O)N(c2ccc(Cl)cc2)C1=O (stereo unspecified) | 0.93µM* | 7% | 0% | -15 | ? | 1
COc1ccccc1CN1CC(C(=O)NCCCc2ccc(F)cc2)CCC1=O (stereo unspecified) | ? | -1% | -8% | 6 | -20% | 9
CC1CC(C)CN(S(=O)(=O)c2cccc(C(=O)OCCN3CCCC3=O)c2)C1 (stereo unspecified) | . | -2% | -15% | -6 | ? | -3
COc1ccc(S(=O)(=O)N(CC(=O)Nc2cccnc2)c2ccc(Cl)cc2)cc1 | . | . | 0% | . | . | .
COc1ccc(S(=O)(=O)N2CCC(C(=O)N(C)Cc3ccc(C)o3)CC2)cc1OC | ? | . | 40µM* | . | ? | .
Cc1nc(NC(=O)c2ccc(Br)s2)sc1C(=O)N(C)C | 2% | -1% | 4% | 50* | 212% | 44*
Cc1ccc(C(=O)c2cn(Cc3ccc(Cl)cc3)c3nc(C)ccc3c2=O)cc1 | 12µM* | . | -18% | . | ? | .
CC(C)CNC(=O)c1ccccc1NC(=O)c1ccccc1N(C)S(=O)(=O)c1ccccc1 | ? | 7% | 2% | -7 | ? | 7
N#Cc1ccsc1NC(=O)CCc1ccccc1 | -4% | 1% | -29% | 68* | 98% | 32*
Fc1ccc(CSc2nnc(-c3ccncc3)o2)cc1 | 8% | -4% | . | 36 | 14% | 7
O=C(Nc1nc2c(s1)CCc1ccccc1-2)c1ccco1 | ? | -98% | 3% | 81* | ? | 50*
CCC(Oc1ccc2c(=O)c(-c3ccccc3OC)coc2c1)C(=O)OCc1ccccc1 (stereo unspecified) | ? | -13% | 0% | 10 | -14% | -2
O=C(OCC(=O)N(CCc1ccccc1)Cc1ccccc1)c1ccccc1NCCO | ? | -1% | -14% | 17 | ? | 9
Cc1c(CN(C)C)c2c(n1Cc1ccccc1)C(=O)c1ccccc1-2 | . | -2% | -18% | -34 | ? | -7
CN(CCOC(=O)c1ccc2c(c1)OCCO2)C(C)(C)C | 57% | -3% | -1% | 23 | 12% | 17*
Fc1ccccc1-n1ncc2c1ncn1nc(-c3ccccc3Cl)nc21 | . | . | 1% | . | . | .
COc1ccc(C(=O)NC(=S)Nc2ccc3oc(=O)ccc3c2)cc1OC | 32% | 12% | -15% | -7 | 10% | -3
O=C(CC1SC(=Nc2ccc(OC(F)F)cc2)N(CCC2=CCCCC2)C1=O)Nc1ccccc1F (stereo unspecified) | 2.6µM* | -12% | -6% | 24 | 10µM* | 15
CCN1c2ccccc2N(C)C1(C)c1ccccc1 (stereo unspecified) | 0% | 22% | 35µM* | -12 | 2.6µM* | -3
O=C(Nc1sc2c(c1CN1CCOCC1)CCC2)c1ccc(F)cc1 | -26% | 19% | -22% | 28 | -7% | -2
C=CCOc1ccc(C=Nc2ccc(Cl)cc2)c(O)c1 | 10% | 23% | -1% | 6 | 0% | 6
CCOc1ccc(C2CC(=O)c3c([nH]c(C(=O)OC4CCCCCC4)c3C)C2)cc1 (stereo unspecified) | . | . | -1% | . | . | .
CCOc1ccc(CCNC(=O)c2cc3ccccn3n2)cc1OCC | 18% | -12% | -13% | -6 | . | -4
Cc1cccc(NC(=O)COc2coc(CN3CCN(c4ccccc4)CC3)cc2=O)c1 | ? | . | ? | . | 9.3µM* | .
CN(C)c1ccc(-c2nc3cnccn3c2Nc2ccc3c(c2)OCCO3)cc1 | ? | 1% | 0% | 87* | ? | 31*
O=C(Nc1ccc(-c2noc(-c3cccs3)n2)cc1)c1cccnc1 | ? | -9% | 0% | 59* | -17% | 27*

Screening data deposited in PubChem by National Center for Advancing Translational Sciences (NCATS).
